These results are taken from PubChem BioAssay (EPA / NIEHS).

More than one record can exist for a structure, and the calls need not agree. The source made the active and inactive calls. Rule for the calls: active = hit-call score of the fitted dose curve at least 0.9, where 1 is the maximum; inactive = score below 0.9.

Read-out in test [1]: Macrophage colony-stimulating factor (MCSF), CSF1 (gene 1435)
The test can be described thus: BSK_hDFCGF_MCSF: BioMAP Diversity Plus: hDFCGF Assay for Macrophage colony-stimulating factor (MCSF) Biomarker Activity (AID 2283060). The settings on record: primary human foreskin fibroblasts; actives raise or lower the signal. The method in brief:
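M-CSF levels, determined by ELISA, are taken at 24 h after dosing human skin fibroblasts. Responses in either direction are fitted with DMSO serving as the baseline.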

Test [2] in a line: BSK_hDFCGF_SRB: Viability Assessment in the BioMAP Diversity Plus: hDFCGF Assay (AID 2283061).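 Note: cells exposed to compound for 24 h before the read.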 The settings on record: primary human foreskin fibroblasts. The method in brief:
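Cells were dosed with test chemical, cultured 24 h, fixed with 10% TCA, then stained with 0.1% SRB and read at 560 nm. The fibroblasts were human foreskin primary cells, and DMSO served as baseline.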

Read-out in test [3]: TIMP metallopeptidase inhibitor 1 (TIMP1), TIMP1 (gene 7076)
The test can be described thus: BSK_hDFCGF_TIMP1: BioMAP Diversity Plus: hDFCGF Assay for TIMP metallopeptidase inhibitor 1 (TIMP1) Biomarker Activity (AID 2283062). The following applies: primary human foreskin fibroblasts; actives raise or lower the signal. The method in brief:
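Fibroblasts from human foreskin are treated with test chemical and harvested at 24 h. TIMP-1 is quantified by ELISA, and gain or loss of signal is scored against DMSO.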

Read-out in test [4]: Monokine induced gamma interferon (MIG), CXCL9 (gene 4283)
Nature of the test: BSK_hDFCGF_MIG: BioMAP Diversity Plus: hDFCGF Assay for Monokine induced gamma interferon (MIG) Biomarker Activity (AID 2283063). The following applies: primary human foreskin fibroblasts; actives raise or lower the signal. In short, it runs like this: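 MIG signal, determined by ELISA, reflects 24 h chemical exposure of human skin primary fibroblasts. DMSO serves as negative control and baseline.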

Read-out in test [5]: Matrix Metallopeptidase 1 (MMP1), MMP1 (gene 4312)
Nature of the test: BSK_hDFCGF_MMP1: BioMAP Diversity Plus: hDFCGF Assay for Matrix Metallopeptidase 1 (MMP1) Biomarker Activity (AID 2283064). The settings on record: primary human foreskin fibroblasts; actives raise or lower the signal. In short, it runs like this: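 hDFCGF primary fibroblasts (human foreskin); chemical added; 24 h; MMP1 by ELISA; bidirectional fit vs DMSO.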

Read-out in test [6]: Vascular cell adhesion molecule 1 (VCAM1), VCAM1 (gene 7412)
The test can be described thus: BSK_hDFCGF_VCAM1: BioMAP Diversity Plus: hDFCGF Assay for Vascular cell adhesion molecule 1 (VCAM1) Biomarker Activity (AID 2283065).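 For AC50: VCAM-1 protein level quantified by ELISA after 24 h chemical exposure.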 The settings on record: primary human foreskin fibroblasts; actives raise or lower the signal. The method in brief:
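Cells are dosed, cultured for 24 h, then VCAM-1 is quantified by ELISA; signal increases and decreases are both fitted relative to DMSO.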

Read-out in test [7]: Plasminogen activator inhibitor-1 (PAI1), SERPINE1 (gene 5054)
The test can be described thus: BSK_hDFCGF_PAI1: BioMAP Diversity Plus: hDFCGF Assay for Plasminogen activator inhibitor-1 (PAI1) Biomarker Activity (AID 2283066). The following applies: primary human foreskin fibroblasts; actives raise or lower the signal. In short, it runs like this:
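PAI-1 levels, determined by ELISA, served as the endpoint in human foreskin fibroblast cultures exposed to compound for 24 h, with DMSO as baseline.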

Read-out in test [8]: Interferon-gamma inducible Protein 10 (IP10), CXCL10 (gene 3627)
Nature of the test: BSK_KF3CT_IP10: BioMAP Diversity Plus: KF3CT Assay for Interferon-gamma inducible Protein 10 (IP10) Biomarker Activity (AID 2283068). The following applies: primary human keratinocytes with fibroblasts; actives raise or lower the signal. The method in brief: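 KF3CT co-culture (keratinocytes + foreskin fibroblasts), 24 h compound, IP-10 by ELISA; bidirectional fit vs DMSO baseline.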

A short description of test [9]: BSK_KF3CT_SRB: Viability Assessment in the BioMAP Diversity Plus: KF3CT Assay (AID 2283069).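 Note: total protein by sulforhodamine B staining as a cytotoxicity measure; read 24 h after compound addition; fitted for both signal gain and loss against DMSO baseline.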 The settings on record: primary human keratinocytes with fibroblasts. In short, it runs like this: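 Keratinocytes co-cultured with foreskin fibroblasts (human primary); chemical added, 24 h; fix 10% TCA, stain 0.1% SRB, A560. Bidirectional fit vs DMSO.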
Read-out in test [10]: Intercellular Adhesion Molecule 1 (ICAM1), ICAM1 (gene 3383)
The test can be described thus: BSK_KF3CT_ICAM1: BioMAP Diversity Plus: KF3CT Assay for Intercellular Adhesion Molecule 1 (ICAM1) Biomarker Activity (AID 2283067). The following applies: primary human keratinocytes with fibroblasts; actives raise or lower the signal. The method in brief:
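Dose the keratinocyte/fibroblast co-culture, wait 24 h, measure ICAM-1 by ELISA, then fit increases or decreases against DMSO. Cytotoxicity is checked in parallel cultures by SRB total-protein staining.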

Broadly, the AC50 is the concentration giving half of the maximal activity seen. As to `CCCCC(CC)COC(=O)c1ccccc1C(=O)OCC(CC)CCCC` (stereo unspecified), the outcome in test [1], in test [2], in test [3], in [4], in [5] and in test [6] was inactive. For the same compound, the result in [7] and in test [9] was inactive. Further, the AC50 in [8] is 15.1 µM (active).
For the compound `O=C(Nc1ccccc1)Nc1ccnc(Cl)c1`, the result in test [1], in [2], in test [3], in [4], in test [5] and in test [6] was inactive. The result in test [7], in [8] and in test [9] was inactive.
On to `OC(c1ccc(Cl)cc1)(c1cncnc1)c1ccccc1Cl` (stereo unspecified), for which the result in [1], in test [2], in test [3], in test [4], in test [6] and in test [10] was inactive. For the same compound, the result in test [8] and in [9] was inactive. Besides, the AC50 in [5] was 11.5 µM (active); in [7], 16.6 µM (active).
`O=C(O)COc1nc(Cl)c(Cl)cc1Cl`: the outcome in [1], in [2], in test [3], in test [4], in [5] and in [6] was inactive. Also, the result in [7], in [8] and in test [9] was inactive.
On to `CNC(=O)ON=CC(C)(C)SC`, for which the outcome in test [1], in test [2], in test [3], in test [4], in test [5] and in test [6] was inactive. Besides, the outcome in [7] and in [9] was inactive. In [8], the AC50 is 0.428 µM (active).
Turning to `CO/C=C(/C(=O)OC)c1ccccc1Oc1cc(Oc2ccccc2C#N)ncn1`, the result in test [1], in test [2], in [3], in test [4], in [5] and in [6] was inactive. Besides, the outcome in [7], in test [10], in [8] and in test [9] was inactive.
Regarding `CCCCOC(=O)c1ccccc1C(=O)OCCCC`, the values for the AC50 in [1] and in [6] were 12 µM (active) and 14 µM (active), respectively. For the same compound, the result in test [1], in [2], in test [3], in [4], in test [5] and in test [6] was inactive. Also, the result in [7], in test [8] and in test [9] was inactive.
With `COC(=O)c1ccccc1C(=O)OC`, the result in [1], in test [2], in test [3], in [4], in [5] and in test [6] was inactive. For the same compound, the result in test [7], in test [10], in test [8] and in test [9] was inactive.
In the case of `CN(C)C(=S)SSC(=S)N(C)C`, the AC50 in test [1] is 4.39 µM (active); in [2], 4.96 µM (active); in test [3], 9.76 µM (active); in [4], 3.01 µM (active); in [5], 5.34 µM (active); in [6], 4.12 µM (active). Further, the AC50 is 5.64 µM (active) in test [7], 6.42 µM (active) in test [10], 6.1 µM (active) in test [8] and 7.21 µM (active) in test [9].
`COc1nc(NC(C)C)nc(NC(C)C)n1`: the outcome in test [1], in test [2], in [3], in [4], in test [5] and in test [6] was inactive. For the same compound, the result in [7], in test [10], in test [8] and in [9] was inactive.
Turning to `COP(=S)(OC)Oc1nc(Cl)c(Cl)cc1Cl`, the AC50 is 30 µM (active) in [1], 14.9 µM (active) in test [4] and 5.76 µM (active) in test [6]. Also, the outcome in test [2], in test [3], in [5], in test [7], in test [10] and in test [8] was inactive. In [9], the result was inactive.
Take `C#CCOS(=O)OC1CCCCC1Oc1ccc(C(C)(C)C)cc1` (stereo unspecified): the AC50 in test [1] was 4.84 µM (active); in [2], 3.73 µM (active); in test [3], 5.66 µM (active); in [4] it was 13 µM (active); in test [5], 10 µM (active); in test [6], 3.65 µM (active). For the same compound, the half-maximal activity concentration (AC50) is 5.14 µM (active) in test [7], 12.8 µM (active) in [8] and 9.7 µM (active) in test [9]. The outcome in [10] was inactive.
As for `CCOC(=O)C(Cl)Cc1cc(-n2nc(C)n(C(F)F)c2=O)c(F)cc1Cl` (stereo unspecified), the outcome in test [1], in test [2], in test [3], in test [4], in test [5] and in test [6] was inactive. The outcome in test [7], in [8] and in test [9] was inactive.
